Experimental data reported in PubChem BioAssay.
Calls of active or inactive are those of the source.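 How the source made its calls, unless noted: active means response below a set limit, under 55% cells CD8-positive and vesicle-bound, and CD8 cells' 90th-percentile brightness under 279; inactive means the rest.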

How the values were obtained:
[1] = inhibitors of CD8+ T cell-vesicle binding, pilot screen, LFA-1/ICAM-1 modulator project, MLPCN validation set, flow cytometry (AID 2523); settings: 2C mouse CD8+ T cells, at 7 µM, stronger effect = lower value; double positive events: measured here: CD8+/vesicle+ event percentage;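 on vesicle binding response: mean PE anti-B7-1 fluorescence of CD8+ cells relative to row control; 100% = QL9-loaded vesicles with DMSO vehicle in the same plate row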
[2] = target: Integrin beta-1 (Homo sapiens) + Integrin alpha-4 (Homo sapiens) (UniProt P13612+P05556); assay: inhibition of HUTS-21 binding to VLA-4, pilot screen, VLA-4 allosteric modulator project, U937 cells, HUTS-21 mAb, flow cytometry, validation set (AID 2674;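 active means inhibition above 50%, about 3 SD of the validation set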;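 further: antibody binding induced by the VLA-4 ligand LDV present at three times its Kd; 0% = LDV ligand with antibody and no compound and 100% = antibody without LDV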); settings: HUTS-21 LIBS mAb binding, at 6.7 µM, stronger effect = higher value, binding induced by LDV ligand
Integrin beta-1 (Homo sapiens) + Integrin alpha-4 (Homo sapiens), sequence (P05556 whole entry, looked up): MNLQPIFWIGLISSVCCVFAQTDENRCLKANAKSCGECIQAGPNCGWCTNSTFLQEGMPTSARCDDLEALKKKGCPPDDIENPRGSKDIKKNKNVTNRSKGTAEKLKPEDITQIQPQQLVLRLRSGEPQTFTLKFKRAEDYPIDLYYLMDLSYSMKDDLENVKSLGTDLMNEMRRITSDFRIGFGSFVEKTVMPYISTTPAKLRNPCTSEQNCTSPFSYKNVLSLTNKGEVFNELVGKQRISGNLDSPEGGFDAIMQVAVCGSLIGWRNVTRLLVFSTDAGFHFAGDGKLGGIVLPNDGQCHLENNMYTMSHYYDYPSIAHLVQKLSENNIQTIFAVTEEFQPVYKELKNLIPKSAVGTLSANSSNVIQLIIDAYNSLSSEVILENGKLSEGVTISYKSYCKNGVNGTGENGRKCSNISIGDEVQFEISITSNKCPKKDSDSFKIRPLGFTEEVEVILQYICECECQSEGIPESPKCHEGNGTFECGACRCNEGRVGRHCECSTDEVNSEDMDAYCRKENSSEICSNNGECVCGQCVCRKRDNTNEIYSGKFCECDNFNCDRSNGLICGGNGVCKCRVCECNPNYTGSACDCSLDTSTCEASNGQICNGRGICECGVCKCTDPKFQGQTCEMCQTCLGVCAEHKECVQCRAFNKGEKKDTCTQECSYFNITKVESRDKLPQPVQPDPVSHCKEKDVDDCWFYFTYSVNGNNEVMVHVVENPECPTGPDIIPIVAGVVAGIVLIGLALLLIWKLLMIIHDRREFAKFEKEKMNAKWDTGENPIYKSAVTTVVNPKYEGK
Integrin beta-1 (Homo sapiens) + Integrin alpha-4 (Homo sapiens), sequence (P13612 whole entry, looked up): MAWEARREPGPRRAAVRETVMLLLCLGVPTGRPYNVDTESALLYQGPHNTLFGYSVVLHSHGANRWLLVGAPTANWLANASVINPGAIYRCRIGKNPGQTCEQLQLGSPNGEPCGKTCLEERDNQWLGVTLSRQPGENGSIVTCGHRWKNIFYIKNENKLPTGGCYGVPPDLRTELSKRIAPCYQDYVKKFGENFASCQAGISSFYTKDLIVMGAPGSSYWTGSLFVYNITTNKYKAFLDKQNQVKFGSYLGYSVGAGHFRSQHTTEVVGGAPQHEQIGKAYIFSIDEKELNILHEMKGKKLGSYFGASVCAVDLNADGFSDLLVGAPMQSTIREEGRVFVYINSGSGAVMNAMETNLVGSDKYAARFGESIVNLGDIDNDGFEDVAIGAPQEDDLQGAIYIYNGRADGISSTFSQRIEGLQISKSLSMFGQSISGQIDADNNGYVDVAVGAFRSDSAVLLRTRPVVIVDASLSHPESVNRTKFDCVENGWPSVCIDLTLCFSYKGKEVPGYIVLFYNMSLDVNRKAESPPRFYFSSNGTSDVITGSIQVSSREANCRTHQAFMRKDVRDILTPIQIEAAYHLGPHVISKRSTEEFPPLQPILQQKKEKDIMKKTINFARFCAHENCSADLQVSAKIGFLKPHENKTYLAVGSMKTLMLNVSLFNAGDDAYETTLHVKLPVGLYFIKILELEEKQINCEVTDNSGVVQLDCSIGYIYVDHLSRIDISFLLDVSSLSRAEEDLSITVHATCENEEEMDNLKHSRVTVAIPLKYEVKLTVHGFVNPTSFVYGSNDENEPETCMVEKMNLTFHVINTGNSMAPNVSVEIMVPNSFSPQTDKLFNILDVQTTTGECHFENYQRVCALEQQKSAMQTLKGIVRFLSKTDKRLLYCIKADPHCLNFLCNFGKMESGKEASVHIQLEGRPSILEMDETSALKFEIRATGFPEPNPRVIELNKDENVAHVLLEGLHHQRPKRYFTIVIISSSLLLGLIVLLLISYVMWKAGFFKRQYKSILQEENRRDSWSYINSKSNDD

[3] = superoxide lowering in aged yeast cells, pilot screen, validation compound set (AID 2706;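 active means superoxide response below 65% of plate, a cut near 3 SD across the whole screen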;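 further: yeast exposed to compound for one week at 30 degrees C before staining; 100% = mean of all compound wells on the same plate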); settings: S. cerevisiae aging, superoxide DHE fluorescence; at 10 µM, stronger effect = lower value
[4] = target: Beta-adrenergic receptor kinase 1 (Homo sapiens) (UniProt P25098); assay: GRK2 binders displacing RNA aptamer, biochemical, validation, human GRK2, bead flow cytometry (AID 488806;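 active means aptamer binding inhibition above 30%, about 3 SD of noise from non-fluorescent compounds; inactive means inhibition at or below 30%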); settings: bead-bound GRK2, FAM-aptamer displacement, at 10 µM, stronger effect = higher value
Beta-adrenergic receptor kinase 1 (Homo sapiens), sequence (P25098 whole entry, looked up): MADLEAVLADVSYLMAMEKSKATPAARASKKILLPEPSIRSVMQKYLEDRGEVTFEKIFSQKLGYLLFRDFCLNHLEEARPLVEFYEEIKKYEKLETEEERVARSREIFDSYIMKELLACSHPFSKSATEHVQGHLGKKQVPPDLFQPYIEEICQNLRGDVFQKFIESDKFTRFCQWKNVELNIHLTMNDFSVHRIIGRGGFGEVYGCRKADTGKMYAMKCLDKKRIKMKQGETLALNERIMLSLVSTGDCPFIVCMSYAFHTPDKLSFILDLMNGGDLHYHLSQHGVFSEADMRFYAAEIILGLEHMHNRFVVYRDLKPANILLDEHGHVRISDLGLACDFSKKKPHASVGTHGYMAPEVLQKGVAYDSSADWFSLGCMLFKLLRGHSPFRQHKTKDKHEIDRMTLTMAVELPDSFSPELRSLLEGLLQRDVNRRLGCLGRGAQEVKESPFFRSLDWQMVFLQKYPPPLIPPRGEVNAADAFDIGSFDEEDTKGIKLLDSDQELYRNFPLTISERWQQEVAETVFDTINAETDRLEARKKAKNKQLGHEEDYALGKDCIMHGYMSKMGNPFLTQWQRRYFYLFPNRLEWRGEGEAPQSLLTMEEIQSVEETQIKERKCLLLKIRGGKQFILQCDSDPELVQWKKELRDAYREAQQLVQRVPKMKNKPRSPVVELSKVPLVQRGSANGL

[5] = target: Beta-2 adrenergic receptor (Homo sapiens) (UniProt P07550); assay: beta2AR agonists driving receptor internalization, pilot screen, cell-based, FAP fluorogen, flow cytometry, validation set (AID 504459;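 active means percent response above 42, roughly 3 SD of non-fluorescent test compounds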;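 further: agonist-driven loss of surface beta2AR via internalization measured by FAP dye flow cytometry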); settings: Am2.2-beta2AR cells, FAP surface receptor flow cytometry; at 10 µM; stronger effect = higher value
Beta-2 adrenergic receptor (Homo sapiens), sequence (P07550 whole entry, looked up): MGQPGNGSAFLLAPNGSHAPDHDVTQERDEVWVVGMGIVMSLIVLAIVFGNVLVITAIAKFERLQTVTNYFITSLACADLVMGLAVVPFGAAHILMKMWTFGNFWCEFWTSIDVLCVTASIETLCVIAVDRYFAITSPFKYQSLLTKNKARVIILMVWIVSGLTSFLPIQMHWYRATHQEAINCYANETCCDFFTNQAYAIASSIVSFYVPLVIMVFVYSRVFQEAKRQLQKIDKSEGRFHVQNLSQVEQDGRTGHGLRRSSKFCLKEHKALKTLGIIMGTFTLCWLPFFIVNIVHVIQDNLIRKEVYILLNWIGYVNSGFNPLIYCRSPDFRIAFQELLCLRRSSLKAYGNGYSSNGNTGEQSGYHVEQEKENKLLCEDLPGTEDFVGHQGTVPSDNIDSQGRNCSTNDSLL

[6] = target: AP-2 complex subunit beta (Homo sapiens) (UniProt P63010); assay: inhibitors of arrestin peptide binding to AP2, pilot screen, biochemical, validation set, GST-AP2 beads, flow cytometry (AID 504541;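 active means inhibition above 54%, about 3 SD of non-fluorescent compounds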;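 further: AP2 carries R879A mutation and is captured from E. coli lysate; bead-bound FITC arrestin peptide fluorescence measuring arrestin peptide binding to AP2; 0% = DMSO wells and 100% = excess unlabeled arrestin peptide control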); settings: FITC arrestin peptide, at 10 µM, stronger effect = higher value, AP2 beta2 appendage fragment, R879A mutant
AP-2 complex subunit beta (Homo sapiens), sequence (P63010 whole entry, looked up, the tested form may be a part, one chain of several): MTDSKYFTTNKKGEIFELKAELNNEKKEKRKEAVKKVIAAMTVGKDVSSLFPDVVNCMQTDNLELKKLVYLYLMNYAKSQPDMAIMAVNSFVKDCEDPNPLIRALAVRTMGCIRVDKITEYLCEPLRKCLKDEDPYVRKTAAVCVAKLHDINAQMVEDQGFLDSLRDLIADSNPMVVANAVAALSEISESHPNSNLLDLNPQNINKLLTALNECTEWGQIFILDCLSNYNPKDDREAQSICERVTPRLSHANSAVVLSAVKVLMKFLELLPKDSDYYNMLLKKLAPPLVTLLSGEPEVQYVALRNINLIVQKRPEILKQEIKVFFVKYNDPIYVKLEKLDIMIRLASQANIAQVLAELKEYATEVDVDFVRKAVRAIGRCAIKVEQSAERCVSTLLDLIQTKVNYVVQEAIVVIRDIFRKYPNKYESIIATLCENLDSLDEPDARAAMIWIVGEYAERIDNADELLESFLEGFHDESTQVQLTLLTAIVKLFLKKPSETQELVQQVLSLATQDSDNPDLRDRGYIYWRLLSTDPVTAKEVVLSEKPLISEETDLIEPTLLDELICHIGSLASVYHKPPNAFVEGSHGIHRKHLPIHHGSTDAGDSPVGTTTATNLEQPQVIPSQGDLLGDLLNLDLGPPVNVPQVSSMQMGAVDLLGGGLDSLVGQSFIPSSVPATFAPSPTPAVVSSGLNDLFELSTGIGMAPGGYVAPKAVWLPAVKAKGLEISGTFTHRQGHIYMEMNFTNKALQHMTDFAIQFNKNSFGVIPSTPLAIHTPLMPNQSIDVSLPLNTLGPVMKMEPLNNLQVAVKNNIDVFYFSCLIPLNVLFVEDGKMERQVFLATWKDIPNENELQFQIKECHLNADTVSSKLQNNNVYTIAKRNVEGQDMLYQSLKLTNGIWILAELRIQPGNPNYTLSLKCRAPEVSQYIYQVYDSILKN

[7] = yeast V-ATPase proton transport modulators, S. cerevisiae, pHLuorin, HTS validation (AID 504600; in the data active means response above about 15%;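 further: plate controls were DMSO for no effect and reference compound for full effect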); settings: S. cerevisiae pHLuorin cytosolic pH, at 10 µM, stronger effect = higher value
[8] = tested on: anti-desmoglein-3 scFv antibody binding to human DSG3; assay: inhibitors of anti-DSG3 scFv binding to DSG3, pilot screen, biochemical, validation compound set, bead-based, flow cytometry (AID 588368;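 active means binding below the plate cutoff, the plate median minus 3 SD, with a reading above zero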;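 further: signal is the median channel fluorescence of bead-bound GFP antibody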); settings: Protein G beads, DSG3-Fc, scFv-GFP binding, at 10 µM, stronger effect = lower value
[9] = inhibitors of fungal efflux pumps CDR1, CDR2, MDR1, pilot screen, validation compound set, multiplex, phenotypic (AID 588506;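 active means efflux inhibition above 0.42, the validation set average plus 4 SD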;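 further: Nile Red retained in cells so higher fluorescence means more efflux inhibition; 0 = negative control wells and 1 = enniatin B 25 µM full block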); settings: S. cerevisiae pump-expressing triplex, Nile Red efflux flow cytometry; at 10 µM; stronger effect = higher value; the pumps come from Candida albicans
[10] = target: ATP-binding cassette sub-family B member 6 (Homo sapiens) (UniProt Q9NP58); assay: ABCB6 transporter inhibitors, pilot screen, K562-ABCB6 cells, flow cytometry, validation set (AID 588550;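 active means inhibition above the screen-wide mean plus 3 SD, about 51%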;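 further: 0% = DMSO wells and 100% = benzethonium chloride 70 µM positive control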); settings: K562-ABCB6 porphyrin accumulation, 1 h, at 10 µM, stronger effect = higher value
ATP-binding cassette sub-family B member 6 (Homo sapiens), sequence (Q9NP58 whole entry, looked up): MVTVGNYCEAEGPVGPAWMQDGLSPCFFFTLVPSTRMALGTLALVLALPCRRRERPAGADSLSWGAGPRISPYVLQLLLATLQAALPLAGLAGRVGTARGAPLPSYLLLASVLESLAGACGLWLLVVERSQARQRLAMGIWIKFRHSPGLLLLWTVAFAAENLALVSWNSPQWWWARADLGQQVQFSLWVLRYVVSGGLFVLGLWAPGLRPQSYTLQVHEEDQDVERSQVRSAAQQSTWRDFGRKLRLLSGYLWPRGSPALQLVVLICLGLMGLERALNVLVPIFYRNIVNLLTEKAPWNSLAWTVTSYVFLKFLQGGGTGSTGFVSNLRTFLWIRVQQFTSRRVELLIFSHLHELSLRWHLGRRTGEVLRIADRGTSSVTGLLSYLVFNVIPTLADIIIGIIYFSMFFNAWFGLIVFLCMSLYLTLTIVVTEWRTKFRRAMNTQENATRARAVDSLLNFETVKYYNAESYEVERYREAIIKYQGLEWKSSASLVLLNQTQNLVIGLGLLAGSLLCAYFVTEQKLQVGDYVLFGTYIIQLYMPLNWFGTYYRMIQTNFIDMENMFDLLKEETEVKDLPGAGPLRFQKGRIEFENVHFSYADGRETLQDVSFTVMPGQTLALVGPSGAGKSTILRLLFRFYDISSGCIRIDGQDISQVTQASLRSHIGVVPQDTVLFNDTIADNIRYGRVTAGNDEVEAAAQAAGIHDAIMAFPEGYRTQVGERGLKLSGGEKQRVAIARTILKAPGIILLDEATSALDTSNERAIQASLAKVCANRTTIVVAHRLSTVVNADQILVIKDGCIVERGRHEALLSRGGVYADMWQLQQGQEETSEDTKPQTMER

[11] = promoters of myeloid differentiation in arrested cells, primary screen, cell-based, GFP/MAC1 double positive, flow cytometry, validation set (AID 588685;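 active means differentiation response of at least 50%, scaled between solvent and reference control, from cells with both markers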;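 further: compound exposure lasts four days before antibody staining and flow analysis; 0% = DMSO wells and 100% = 5 µM fulvestrant positive control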); settings: ER-HoxA9 marrow cells, stronger effect = higher value, normalized: vehicle 0, fulvestrant 100

Structure (SMILES) | double positive events [1] | vesicle binding response [1] | inhibition [2] | superoxide response (% of plate) [3] | aptamer binding inhibition [4] | response [5] | inhibition [6] | response [7] | binding (% of control) [8] | efflux inhibition (fraction of control) [9] | inhibition [10] | differentiation response [11]
CC(C)CC(=O)N(Cc1ccc(F)cc1)C1CCS(=O)(=O)C1 (stereo not given) | 61.8% | 204% (inactive) | 0.25% (inactive) | 114% (inactive) | 2% (inactive) | 22.9% (inactive) | 1.93% (inactive) | 3.28% (inactive) | 102% (inactive) | 0.91 (active) | 19% (inactive) | -8.96% (inactive)
Cc1oc2c(C)c3oc(=O)c4c(c3cc2c1C)CCCC4 | 54.6% | 32.8% (active) | -22.2% (inactive) | 114% (inactive) | 3% (inactive) | -4.45% (inactive) | -2.86% (inactive) | 0.57% (inactive) | 89.1% (inactive) | -0.2 (inactive) | 2% (inactive) | 2.2% (inactive)
CC(C)C1Cc2[nH]c(=O)c(C(=O)O)cc2CO1 (stereo not given) | 64.9% | 1810% (inactive) | 25.5% (inactive) | 95.9% (inactive) | 4% (inactive) | -2.38% (inactive) | -1.16% (inactive) | -0.04% (inactive) | 94.2% (inactive) | -0.1 (inactive) | 10% (inactive) | 3.18% (inactive)
O=C(Nc1cccc(-c2nc3ncccc3o2)c1)c1ccccc1 | 56.1% | 159% (inactive) | 2.3% (inactive) | 106% (inactive) | 1% (inactive) | 17.2% (inactive) | -1.86% (inactive) | 7.44% (inactive) | 102% (inactive) | -0.06 (inactive) | 0% (inactive) | -16.8% (inactive)
COC1CCCCC1Nc1ccc(C)c(C)c1 (stereo not given) | 59.5% | 262% (inactive) | -1.79% (inactive) | 100% (inactive) | 5% (inactive) | 6.1% (inactive) | -5.05% (inactive) | 0.08% (inactive) | 94.7% (inactive) | 0.05 (inactive) | 5% (inactive) | -12% (inactive)
C#CCN(C)Cc1ccccc1 | 66.2% | 248% (inactive) | -2.82% (inactive) | 102% (inactive) | 2% (inactive) | -26.9% (inactive) | -10.1% (inactive) | -1.24% (inactive) | 99.9% (inactive) | -0.04 (inactive) | 2% (inactive) | -8.93% (inactive)
COc1cc2c(cc1O)CC[C@@H]1[C@@H]2CC[C@]2(C)[C@@H](O)CC[C@@H]12 | 58.8% | 139% (inactive) | 44.9% (inactive) | 112% (inactive) | -7% (inactive) | -10.9% (inactive) | -5.34% (inactive) | -4.33% (inactive) | 106% (inactive) | 0.04 (inactive) | -1% (inactive) | -9.91% (inactive)
O=C1c2ccccc2C(=O)C1c1ccccc1 | 67% | 512% (inactive) | 3.14% (inactive) | 95.2% (inactive) | 7% (inactive) | -32.5% (inactive) | -6.92% (inactive) | -0.31% (inactive) | 102% (inactive) | 0 (inactive) | 4% (inactive) | -5.97% (inactive)
O=c1c2ccccc2nc2n1-c1ccccc1CCC2 | 64.2% | 201% (inactive) | 13% (inactive) | 96.9% (inactive) | 1% (inactive) | -9.83% (inactive) | -5.56% (inactive) | 0.74% (inactive) | 99.2% (inactive) | -0.23 (inactive) | 0% (inactive) | 1.22% (inactive)
CC(C)COc1ccc(Cc2cnc(N)nc2N)cc1 | 63.9% | 226% (inactive) | 3.67% (inactive) | 97.9% (inactive) | 0% (inactive) | 5.88% (inactive) | 59.5% (active) | -3.28% (inactive) | 95.5% (inactive) | 0.05 (inactive) | 0% (inactive) | 76% (active)
CCN1C(=O)C(CC(=O)Nc2ccc(F)cc2)N(Cc2ccc3c(c2)OCO3)C1=S (stereo not given) | 56.3% | 124% (inactive) | 7.76% (inactive) | 101% (inactive) | 0% (inactive) | 22.9% (inactive) | -7.91% (inactive) | 0.48% (inactive) | 107% (inactive) | 0.44 (active) | 4% (inactive) | 58.4% (active)
O=C(O)C1Sc2[nH]c(=O)sc2C2c3ccc(O)cc3OC(=O)C12 (stereo not given) | 62.6% | 157% (inactive) | -11.8% (inactive) | 107% (inactive) | 1% (inactive) | -11.1% (inactive) | -0.44% (inactive) | 5.3% (inactive) | 95.7% (inactive) | -0.1 (inactive) | -131% (inactive) | -3.11% (inactive)
CCC(=O)Oc1ccc(/C(CC)=C(\CC)c2ccc(OC(=O)CC)cc2)cc1 | 67.2% | 174% (inactive) | 19.1% (inactive) | 94.7% (inactive) | 3% (inactive) | -5.73% (inactive) | -4.91% (inactive) | 2.77% (inactive) | 84.1% (inactive) | -0.02 (inactive) | 11% (inactive) | -4.09% (inactive)
CCOC(=O)COc1ccc2c(=O)c(-c3ccccc3)coc2c1 | 61.7% | 236% (inactive) | 21% (inactive) | 92.8% (inactive) | 0% (inactive) | -10.5% (inactive) | 1.34% (inactive) | 0.65% (inactive) | 100% (inactive) | -0.09 (inactive) | -4% (inactive) | -7.94% (inactive)
CC1(C)O[C@@H]2C[C@H]3[C@@H]4CCC5=CC(=O)C=C[C@]5(C)[C@@]4(F)[C@@H](O)C[C@]3(C)[C@]2(C(=O)CO)O1 | 61.2% | 123% (inactive) | 0.25% (inactive) | 91.8% (inactive) | -1% (inactive) | 10.2% (inactive) | -3.89% (inactive) | -1.77% (inactive) | 107% (inactive) | -0.22 (inactive) | 2% (inactive) | 40.8% (inactive)
COc1ccc(CN(CCC(c2ccc(F)cc2)C2CCOC(C)(C)C2)C(=O)c2ccco2)cc1 (stereo not given) | 59.4% | 144% (inactive) | -8.62% (inactive) | 104% (inactive) | 5% (inactive) | 22.1% (inactive) | -11.3% (inactive) | 1.03% (inactive) | 101% (inactive) | 0.12 (inactive) | 3% (inactive) | -13.6% (inactive)
COc1ccc2c(c1OC)C(=O)NC(C)=C(C(=O)OC(C)(C)C)C2O (stereo not given) | 62.8% | 192% (inactive) | 5.03% (inactive) | 97.2% (inactive) | 4% (inactive) | 7.52% (inactive) | -5.16% (inactive) | 1.16% (inactive) | 103% (inactive) | 0.01 (inactive) | 7% (inactive) | 56.8% (active)
Nc1cccc2nc3ccccc3cc12 | 60.9% | 235% (inactive) | 9.1% (inactive) | 113% (inactive) | 3% (inactive) | 2.19% (inactive) | 2.41% (inactive) | -17.4% (inactive) | 102% (inactive) | -0.04 (inactive) | 2% (inactive) | -6.96% (inactive)
CCOC(=O)c1cc2cc3ccccc3cc2[nH]1 | 70.4% | 334% (inactive) | -1.79% (inactive) | 81.1% (inactive) | 1% (inactive) | 15.9% (inactive) | -6.18% (inactive) | -1.49% (inactive) | 99.1% (inactive) | -0.1 (inactive) | 6% (inactive) | 7.2% (inactive)
COc1ccccc1C(=O)N=C1NC(=O)CC2C(=O)NCCN12 (stereo not given) | 63.2% | 245% (inactive) | 6.4% (inactive) | 100% (inactive) | 0% (inactive) | -0.52% (inactive) | 0.24% (inactive) | -0.05% (inactive) | 103% (inactive) | 0.08 (inactive) | 9% (inactive) | -8.8% (inactive)
COc1cc(OC)c(C(=O)CCCN2CCCC2)c(OC)c1 | 65.4% | 214% (inactive) | -3.24% (inactive) | 97.6% (inactive) | 4% (inactive) | -11.1% (inactive) | 1.36% (inactive) | 1.8% (inactive) | 109% (inactive) | 0.19 (inactive) | 10% (inactive) | -8.19% (inactive)
CCOC(=O)C1C(=O)CC(C)(O)C(C(=O)OCC)C1/C=C/c1ccccc1 (stereo not given) | 61.6% | 115% (inactive) | 2.93% (inactive) | 96.1% (inactive) | 2% (inactive) | 4.95% (inactive) | 1.5% (inactive) | -0.5% (inactive) | 102% (inactive) | -0.07 (inactive) | -11% (inactive) | -10.4% (inactive)
CC(=O)O[C@H]1CC[C@H]2[C@@H]3CCc4cc(O)ccc4[C@H]3CC[C@]12C | 58.2% | 234% (inactive) | 15.9% (inactive) | 80.4% (inactive) | 1% (inactive) | -33% (inactive) | 6.38% (inactive) | 2.35% (inactive) | 101% (inactive) | 0.21 (inactive) | 5% (inactive) | -1.05% (inactive)
COc1ccc(C(=O)Nc2ccc(OC)c([N+](=O)[O-])c2)cc1Br | 59% | 113% (inactive) | 4.27% (inactive) | 92.1% (inactive) | -1% (inactive) | 8.89% (inactive) | 7.87% (inactive) | 4.22% (inactive) | 83.4% (inactive) | -0.175 (inactive) | 2% (inactive) | -10.4% (inactive)
COc1ccc(/C=N\NC(=O)CCc2c(C)n[nH]c2C)c(OC)c1OC | 60.3% | 151% (inactive) | -3.16% (inactive) | 111% (inactive) | 2% (inactive) | 3.8% (inactive) | 7.15% (inactive) | -0.97% (inactive) | 102% (inactive) | -0.21 (inactive) | 4% (inactive) | 4% (inactive)
